Results published in PubChem BioAssay.
Values joined by “and” are separate entries in the source; they are usually repeats but may differ in a detail not shown here. Identical values can stand only once. Inconclusive results are not listed. Active and inactive are the calls of the source.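 Rule for the calls, unless noted: active = compounds killing one labelled cell type while sparing the other, by normalised counts and ratio limits, not self-fluorescent; inactive = the rest.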

Assays:
[1] = EMT-state selective cytotoxicity in co-culture – imaging, PC-3E GFP, TEM4-18 mCherry, primary screen (AID 1345086); conditions: PC-3E GFP / TEM4-18 mCherry co-culture, imaging cell counts, at 1 µM; for red/green cell ratio (normalised): actives lie on both sides, counts scaled to control wells, 1 = unselective;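 for all read-outs here: cells exposed to compound for 72 h before imaging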;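 for red/green cell ratio (normalised): normalised mesenchymal count divided by normalised epithelial count so high means epithelial killing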
[2] = tested on: Aerobactin synthetase IucA (Klebsiella pneumoniae); experiment: inhibition of K. pneumoniae IucA enzyme – biochemical, Tocris library, absorbance (AID 1345561; call rule not given here;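 note: 100% = enzyme without compound and 0% = no enzyme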); conditions: purified IucA enzyme assay, absorbance (OD) read-out; stronger effect = lower value;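 tested at 8 µM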
[3] = viability loss in pontine glioma line – cell-based, SU-DIPG-XVII, MIPE5.0, CellTiter-Glo, qHTS, dose response (AID 1347060; cut-off not given, nearly all actives have AC50 up to about 26 µM;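 for AC50: cells exposed to compound for 48 hours before viability readout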); conditions: CellTiter-Glo ATP luminescence
[4] = viability loss in pontine glioma line – cell-based, SU-DIPG-XIII, MIPE5.0, CellTiter-Glo, qHTS, dose response (AID 1347064; cut-off not given, nearly all actives have AC50 up to about 23 µM;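 for AC50: cells exposed to compound for 48 hours before the viability read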); conditions: CellTiter-Glo ATP luminescence
[5] = viability loss in pontine glioma line – cell-based, SU-DIPG-XIII, MIPE4.0, CellTiter-Glo, qHTS, dose response (AID 1347061; cut-off not given, nearly all actives have AC50 up to about 37 µM;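 note: cells exposed to compound for 48 hours before readout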); conditions: CellTiter-Glo ATP luminescence
[6] = viability loss in pontine glioma line – cell-based, JHH-DIPG-1, MIPE4.0, CellTiter-Glo, qHTS, dose response (AID 1347062; cut-off not given, nearly all actives have AC50 up to about 27 µM;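 for AC50: cells exposed to compound for two days before readout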); conditions: JHH-DIPG-1 viability, CellTiter-Glo ATP luminescence
[7] = viability loss in pontine glioma line – cell-based, SU-DIPG-IV, MIPE4.0, CellTiter-Glo, qHTS, dose response (AID 1347063; cut-off not given, nearly all actives have AC50 up to about 30 µM;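 note: compound exposure lasted 48 hours before the viability readout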); conditions: CellTiter-Glo ATP luminescence
[8] = measured here: epithelial PC-3E GFP cell survival
[9] = measured here: mesenchymal TEM4-18 mCherry cell survival

SMILES: CC(C)NCC(O)c1ccc2ccccc2c1 (stereo not given)
- red/green cell ratio (normalised) [1]: 1.02 (inactive)
- normalised cell number [1, 8]: 1.05
- normalised cell number [1, 9]: 1.07
- remaining activity [2]: 94.1% (inactive)

SMILES: COc1cc(C(=O)OCCCN2CCCN(CCCOC(=O)c3cc(OC)c(OC)c(OC)c3)CC2)cc(OC)c1OC
- red/green cell ratio (normalised) [1]: 1.21 (inactive)
- normalised cell number [1, 8]: 0.76
- normalised cell number [1, 9]: 0.92
- remaining activity [2]: 90.6% (inactive)

SMILES: Cc1ccc(C(=O)Nc2ccc(S(=O)(=O)O)c3cc(S(=O)(=O)O)cc(S(=O)(=O)O)c23)cc1NC(=O)c1cccc(NC(=O)Nc2cccc(C(=O)Nc3cc(C(=O)Nc4ccc(S(=O)(=O)O)c5cc(S(=O)(=O)O)cc(S(=O)(=O)O)c45)ccc3C)c2)c1
- red/green cell ratio (normalised) [1]: 1.23 (inactive) and 0.9 (inactive)
- normalised cell number [1, 8]: 0.96 and 1.07
- normalised cell number [1, 9]: 1.17 and 0.97
- remaining activity [2]: 38.8% (active)
- AC50 [3]: 14.4 µM (active)
- outcome [4]: inactive

SMILES: NS(=O)(=O)c1cc2c(cc1Cl)NC(C1CC3C=CC1C3)NS2(=O)=O (stereo not given)
- red/green cell ratio (normalised) [1]: 1.29 (inactive)
- normalised cell number [1, 8]: 0.95
- normalised cell number [1, 9]: 1.23
- remaining activity [2]: 94.1% (inactive)

SMILES: COc1ccc(CCN2CCC(Nc3nc4ccccc4n3Cc3ccc(F)cc3)CC2)cc1
- red/green cell ratio (normalised) [1]: 1.02 (inactive)
- normalised cell number [1, 8]: 1.09
- normalised cell number [1, 9]: 1.11
- remaining activity [2]: 97.7% (inactive)

SMILES: COc1ccc2[nH]cc(CCNC(C)=O)c2c1
- red/green cell ratio (normalised) [1]: 1.02 (inactive)
- normalised cell number [1, 8]: 0.84
- normalised cell number [1, 9]: 0.86
- remaining activity [2]: 102% (inactive)
- outcome [3]: inactive
- outcome [5]: inactive
- outcome [6]: inactive
- outcome [4]: inactive

SMILES: Fc1ccc(C(c2ccc(F)cc2)N2CCN(C/C=C/c3ccccc3)CC2)cc1
- red/green cell ratio (normalised) [1]: 1.11 (inactive)
- normalised cell number [1, 8]: 0.86
- normalised cell number [1, 9]: 0.95
- remaining activity [2]: 105% (inactive)
- outcome [5]: inactive

SMILES: COC(=O)[C@H]1[C@H]2C[C@@H]3c4[nH]c5cc(OC)ccc5c4CCN3C[C@H]2C[C@@H](OC(=O)c2cc(OC)c(OC)c(OC)c2)[C@@H]1OC
- red/green cell ratio (normalised) [1]: 1.08 (inactive) and 1.2 (inactive)
- normalised cell number [1, 8]: 0.87 and 1.06
- normalised cell number [1, 9]: 0.94 and 1.27
- remaining activity [2]: 124% (inactive)

SMILES: CCCOc1ccccc1-c1nc2n[nH]nc2c(=O)[nH]1
- red/green cell ratio (normalised) [1]: 0.95 (inactive)
- normalised cell number [1, 8]: 1.02
- normalised cell number [1, 9]: 0.97
- remaining activity [2]: 122% (inactive)

SMILES: O=c1c(-c2ccc(O)cc2)coc2cc(O)cc(O)c12
- red/green cell ratio (normalised) [1]: 0.95 (inactive)
- normalised cell number [1, 8]: 0.96
- normalised cell number [1, 9]: 0.91
- remaining activity [2]: 121% (inactive)
- outcome [5]: inactive
- outcome [6]: inactive
- outcome [7]: inactive
- outcome [4]: inactive

SMILES: COc1ccc(CCN(C)CCCC(C#N)(c2ccc(OC)c(OC)c2)C(C)C)cc1OC (stereo not given)
- red/green cell ratio (normalised) [1]: 1.29 (inactive)
- normalised cell number [1, 8]: 1.17
- normalised cell number [1, 9]: 1.52
- outcome [3]: inactive
- outcome [5]: inactive
- outcome [6]: inactive
- outcome [7]: inactive
- outcome [4]: inactive

SMILES: NCCS(=O)(=O)O
- red/green cell ratio (normalised) [1]: 0.92 (inactive) and 0.87 (inactive)
- normalised cell number [1, 8]: 1.27 and 1.13
- normalised cell number [1, 9]: 1.17 and 0.99
- outcome [3]: inactive
- outcome [5]: inactive
- outcome [6]: inactive
- outcome [7]: inactive

SMILES: CCOC(=O)C(C)(C)Oc1ccc(Cl)cc1
- red/green cell ratio (normalised) [1]: 0.94 (inactive)
- normalised cell number [1, 8]: 1.28
- normalised cell number [1, 9]: 1.2
- outcome [3]: inactive
- outcome [5]: inactive
- outcome [6]: inactive
- outcome [4]: inactive

SMILES: C#CCN[C@@H]1CCc2ccccc21
- red/green cell ratio (normalised) [1]: 0.97 (inactive)
- normalised cell number [1, 8]: 0.98
- normalised cell number [1, 9]: 0.94
- outcome [3]: inactive
- outcome [5]: inactive
- outcome [6]: inactive
- outcome [7]: inactive
- outcome [4]: inactive

SMILES: Cn1cnc2c1c(=O)[nH]c(=O)n2C
- red/green cell ratio (normalised) [1]: 0.94 (inactive)
- normalised cell number [1, 8]: 0.96
- normalised cell number [1, 9]: 0.9
- outcome [3]: inactive
- AC50 [5]: 23.5 µM (active)
- AC50 [6]: 23.5 µM (active)
- AC50 [7]: 10.5 µM (active)
- outcome [4]: inactive

SMILES: COc1ncnc(NS(=O)(=O)c2ccc(N)cc2)c1OC
- red/green cell ratio (normalised) [1]: 1.18 (inactive)
- normalised cell number [1, 8]: 0.5
- normalised cell number [1, 9]: 0.6
- outcome [3]: inactive
- outcome [5]: inactive
- outcome [6]: inactive
- outcome [7]: inactive
- outcome [4]: inactive

SMILES: OC[C@H]1O[C@@H](O[C@@H]2[C@@H](CO)O[C@](O)(CO)[C@H]2O)[C@H](O)[C@@H](O)[C@H]1O
- red/green cell ratio (normalised) [1]: 1.2 (inactive)
- normalised cell number [1, 8]: 1.03
- normalised cell number [1, 9]: 1.23
- outcome [3]: inactive
- outcome [5]: inactive
- outcome [7]: inactive
- outcome [4]: inactive

SMILES: CN(C)CCc1c[nH]c2ccc(CS(=O)(=O)N3CCCC3)cc12
- red/green cell ratio (normalised) [1]: 1.06 (inactive)
- normalised cell number [1, 8]: 0.96
- normalised cell number [1, 9]: 1.02
- outcome [3]: inactive
- outcome [5]: inactive
- outcome [6]: inactive

SMILES: C/C=C(/C(=C/C)c1ccc(O)cc1)c1ccc(O)cc1
- red/green cell ratio (normalised) [1]: 1.38 (inactive)
- normalised cell number [1, 8]: 1.12
- normalised cell number [1, 9]: 1.55
- AC50 [3]: 23.5 µM (active)
- outcome [5]: inactive
- outcome [6]: inactive

SMILES: Cc1cc(C2CCCCC2)n(O)c(=O)c1
- red/green cell ratio (normalised) [1]: 1.34 (inactive)
- normalised cell number [1, 8]: 0.78
- normalised cell number [1, 9]: 1.04
- AC50 [3]: 2.35 µM (active)
- AC50 [5]: 16.6 µM (active)
- AC50 [7]: 3.32 µM (active)
- AC50 [4]: 4.17 µM (active)

SMILES: CCCCN(CCCC)CCC(O)c1cc2c(Cl)cc(Cl)cc2c2cc(C(F)(F)F)ccc12 (stereo not given)
- red/green cell ratio (normalised) [1]: 1.18 (inactive)
- normalised cell number [1, 8]: 1.03
- normalised cell number [1, 9]: 1.22
- AC50 [3]: 26.3 µM (active)
- outcome [5]: inactive
- AC50 [7]: 20.9 µM (active)
- AC50 [4]: 16.6 µM (active)

SMILES: O=P(O)(O)C(O)(Cc1cccnc1)P(=O)(O)O
- red/green cell ratio (normalised) [1]: 0.63 (inactive)
- normalised cell number [1, 8]: 1.37
- normalised cell number [1, 9]: 0.87
- outcome [3]: inactive
- outcome [5]: inactive
- outcome [6]: inactive
- outcome [4]: inactive

SMILES: NNc1nncc2ccccc12
- red/green cell ratio (normalised) [1]: 1.11 (inactive)
- normalised cell number [1, 8]: 1.13
- normalised cell number [1, 9]: 1.26
- outcome [3]: inactive
- outcome [5]: inactive
- outcome [7]: inactive

SMILES: N[C@@H](Cc1ccc(O)c(O)c1)C(=O)O
- red/green cell ratio (normalised) [1]: 0.88 (inactive)
- normalised cell number [1, 8]: 1.01
- normalised cell number [1, 9]: 0.89
- outcome [3]: inactive
- outcome [5]: inactive
- outcome [6]: inactive
- outcome [7]: inactive
